Over roughly 33,000 sequences, “e-score” has its median near -0.038; the highest 2% begin near 0.33. Shown is part of a subset that was picked to be rich in the highest values.
These sequences were tested against T1, GST-Rok-C97-191 (Bacillus subtilis subsp. subtilis str. …, UniProt O34857 97-191) (assay: protein binding microarray; Rok is a gene silencer of Bacillus subtilis; high values mean tight binding). Conditions: protein: recombinant; tags: GST (pTH5325, pDEST15-Magic modified); dsDNA, one strand shown.
T1 sequence: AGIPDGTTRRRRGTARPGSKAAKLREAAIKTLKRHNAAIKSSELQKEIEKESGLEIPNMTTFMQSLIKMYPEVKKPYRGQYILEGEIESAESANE
Outline: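 Each has a 25-mer constant primer and a 35-mer variable part from a de Bruijn sequence of order 10, covering every non-palindromic 8-mer at least 32 times (palindromic 16). Preference for each 8-mer is given as a rank-based, unitless enrichment score (E-score). Its range runs from 0.5 (most favored) to −0.5 (most disfavored).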
For AACCTAGA, the binding signal was 0.13 E-score. For ATGATAGG, the binding signal was 0.0735 E-score. ATTACCAA gave a binding signal of 0.333 E-score. Work on CATATAAA yielded a binding signal of 0.138 E-score. With AGAGAATG the binding signal was 0.0921 E-score. GAGAAAAA gave a binding signal of 0.0631 E-score. For ATTAGATC, the binding signal was 0.0978 E-score. CACAATGA gave a binding signal of 0.00707 E-score. ATATATAG was tested, and the binding signal was 0.379 E-score. Sequence CGATGACC has a binding signal of -0.125 E-score. CGGAGAAC was tested, and the binding signal was 0.0827 E-score. AATTTCTC was tested, and the binding signal was 0.198 E-score. With AATATCGT the binding signal was 0.204 E-score. In the case of AAGTAGCA, the binding signal is reported as 0.259 E-score. GGAAACTA gave a binding signal of 0.354 E-score. Work on CAAGCAGA yielded a binding signal of 0.0345 E-score. For ATAATTAA, the binding signal was 0.298 E-score. CGACAACC was tested, and the binding signal was -0.054 E-score. AAAGTAGT gave a binding signal of 0.328 E-score. For ACTAGATG, the binding signal was 0.317 E-score. With CTAGTATC the binding signal was 0.111 E-score. ATATGGTA was tested, and the binding signal was 0.331 E-score. For AGTCGTAC, the binding signal was 0.108 E-score. For ATGTATAC, the binding signal was 0.308 E-score. AGCTACAA gave a binding signal of 0.209 E-score. Work on CAGTAATC yielded a binding signal of -0.0737 E-score. Sequence GTATTGTA has a binding signal of 0.212 E-score. Sequence TAACTACA has a binding signal of 0.423 E-score. With AGCGTTTG the binding signal was 0.0655 E-score. Sequence CACAACTA has a binding signal of 0.199 E-score. Work on GCCGTAAA yielded a binding signal of -0.0195 E-score. Work on CATTACTA yielded a binding signal of 0.32 E-score. With GTATTTTA the binding signal was 0.376 E-score. With ATATACTG the binding signal was 0.365 E-score. For CTGGTAGA, the binding signal was 0.324 E-score. CGATTATA was tested, and the binding signal was 0.261 E-score. With TACTACGA the binding signal was 0.291 E-score. For GTAATTTA, the binding signal was 0.353 E-score. With AGCAATTG the binding signal was 0.332 E-score. ACTACTAT showed a binding signal of 0.46 E-score. For CAAATTAC, the binding signal was 0.33 E-score. For CATATTTA, the binding signal was 0.282 E-score. Sequence CTGTATAA has a binding signal of 0.215 E-score. TAATATAA showed a binding signal of 0.309 E-score. With ATTATGTA the binding signal was 0.354 E-score. CTAAAAAA was tested, and the binding signal was 0.168 E-score. With ACTCCAAA the binding signal was -0.0283 E-score. For GAACGTTA, the binding signal was 0.178 E-score. In the case of AACTAGTC, the binding signal is reported as 0.0892 E-score. In the case of AGTTGCCA, the binding signal is reported as 0.0801 E-score. In the case of ATGTAAAC, the binding signal is reported as 0.031 E-score. For TAATAGTA, the binding signal was 0.423 E-score. With ACTGACGG the binding signal was -0.0188 E-score. AAGTAGAC showed a binding signal of 0.021 E-score. Work on ATTTAAAA yielded a binding signal of -0.0263 E-score. With GTGCGAAC the binding signal was -0.184 E-score. AAGTTGGA was tested, and the binding signal was -0.145 E-score. With CCTAATAC the binding signal was 0.14 E-score. Work on ATAATACC yielded a binding signal of 0.197 E-score. CTAAACTC showed a binding signal of 0.0554 E-score. With TAGATAAA the binding signal was 0.292 E-score. AATATTAC showed a binding signal of 0.284 E-score. Work on CATAGTAA yielded a binding signal of 0.272 E-score. CTTATTCC showed a binding signal of 0.00112 E-score. GATAAAGC gave a binding signal of -0.0584 E-score. Sequence GGGAGCAC has a binding signal of -0.183 E-score. With ATTATACG the binding signal was 0.388 E-score. ATACTTTA showed a binding signal of 0.196 E-score. Sequence ACACTAGA has a binding signal of 0.179 E-score. For TTCTACAA, the binding signal was 0.362 E-score. Work on ATATAGTG yielded a binding signal of 0.253 E-score. GTCGGAAC showed a binding signal of 0.0505 E-score. Sequence ATACTAGC has a binding signal of 0.288 E-score. CGTAGTTC gave a binding signal of 0.213 E-score. Sequence TATTTAAA has a binding signal of 0.186 E-score. With AGAAGACA the binding signal was 0.059 E-score. CTTTGCTC gave a binding signal of -0.124 E-score. In the case of GATAAGCA, the binding signal is reported as 0.0731 E-score. In the case of GGTAAATA, the binding signal is reported as 0.318 E-score. CAACTATC gave a binding signal of 0.156 E-score. AAGATTGC gave a binding signal of -0.0164 E-score. ATACTGTG gave a binding signal of -0.082 E-score. CTTTTGTA showed a binding signal of 0.241 E-score. Sequence AGCGGTAT has a binding signal of 0.237 E-score. For ACATATGG, the binding signal was 0.132 E-score. Work on AGGTAATA yielded a binding signal of 0.328 E-score. With GGAGTTGA the binding signal was -0.137 E-score. Sequence CATTGATA has a binding signal of 0.26 E-score. Work on CCGACGTA yielded a binding signal of -0.0042 E-score. AAATACTG gave a binding signal of 0.283 E-score. For ACACTAGT, the binding signal was 0.257 E-score. GATAGTAA was tested, and the binding signal was 0.367 E-score. Work on GTAATTAC yielded a binding signal of 0.43 E-score. For GAATATTA, the binding signal was 0.2 E-score.

From article PMC6212790, “How bacterial xenogeneic silencer rok distinguishes foreign from self DNA in its resident genome”
